Test systems include T-47D breast; BT-549 breast; MDA-MB-435 melanoma; SW-620 colon; MCF7 breast; HCT-116 colon; HCC-2998 colon; KM12 colon.
Common to all, as to assay: NCI-60 one-dose screen, 48 h (100 = growth as untreated, 0 = no growth, -100 = all killed)
Conditions in all cases: 10 µM

About 83,000 compounds went through this panel and 20% of them were active in at least one assay; those are over-represented in the sample as a whole.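 Cell lines were cultured in 96-well plates, exposed to a single compound concentration, and assessed for percent growth 48 hours later.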 Unmarked numbers belong to inactive results. The source made the active and inactive calls. The calls were made as follows: active = growth percent below 10; inactive = the rest.

With `Nc1nc(Cl)nc2c1ncn2C1O[C@H](CO)[C@@H](O)[C@@H]1F` (some centres undefined), the growth in the experiment on T-47D breast is 49.3%; in the experiment with BT-549 breast, 20.4%; in the experiment on MDA-MB-435 melanoma, 41.5%; in the experiment on SW-620 colon, 49.7%; in the experiment with MCF7 breast, 30.7%; with HCT-116 colon, 25.3%. Moreover, the growth was 57.3% in the experiment with HCC-2998 colon and 51.4% in the experiment with KM12 colon.

For the molecule `Cc1[nH]c2ccccc2c1/C=N/Nc1ncnc2sc3c(c12)CCN(CC(=O)OC(C)(C)C)C3`, the growth in the experiment with T-47D breast is 80.7%; in the experiment with BT-549 breast, 81.4%; in the experiment with MDA-MB-435 melanoma, 32.3%; with SW-620 colon, 60%; in the experiment with MCF7 breast, 65.4%; in the experiment with HCT-116 colon, 40.8%. Further, the growth in the experiment on HCC-2998 colon was 99.5%; in the experiment with KM12 colon it was 76%.

Turning to `CC(C)C[C@H](NC(=O)Cn1cccc(CNC(=O)c2ccccc2)c1=O)B(O)O`, the growth in the experiment on T-47D breast was -18.5% (active); with BT-549 breast, 24.1%; in the experiment with MDA-MB-435 melanoma, -54.5% (active); in the experiment on SW-620 colon it was 6.53% (active); in the experiment on MCF7 breast, 30.2%; in the experiment with HCT-116 colon, 2.43% (active). Moreover, the results for the growth in the experiment with HCC-2998 colon and in the experiment on KM12 colon were -34.8% (active) and -12.5% (active), respectively.

As for `COc1ccc(-c2cc(-c3ccccc3)nc(SCCCCCCC(=O)NO)n2)cc1`, the growth in the experiment with T-47D breast was 33.5%; in the experiment with BT-549 breast, 85.4%; with MDA-MB-435 melanoma, 35.5%; in the experiment with SW-620 colon it was 22.6%; in the experiment on MCF7 breast it was 30.4%; in the experiment with HCT-116 colon, 25.1%. Also, the results for the growth with HCC-2998 colon and with KM12 colon were 79.4% and 60.3%, respectively.

Regarding `CCNc1nc(C(F)(F)F)nc2c1sc(=S)n2-c1ccccc1`, the growth in the experiment with T-47D breast was 73.9%; in the experiment on BT-549 breast, 95.2%; in the experiment with MDA-MB-435 melanoma, 113%; in the experiment with SW-620 colon, 106%; with MCF7 breast, 96.4%; in the experiment with HCT-116 colon, 94.3%. In addition, the growth is 115% in the experiment with HCC-2998 colon and 89.2% in the experiment with KM12 colon.

For `O=C(Nc1ccc2c(O)cc(S(=O)(=O)O)cc2c1)c1ccc([N+](=O)[O-])cc1`, the growth was 86% in the experiment on T-47D breast; 94.3% in the experiment with BT-549 breast; 106% with MDA-MB-435 melanoma; 100% in the experiment with SW-620 colon; 96.3% in the experiment on MCF7 breast; 94.1% with HCT-116 colon. The figures for the growth with HCC-2998 colon and in the experiment on KM12 colon were 108% and 97.2%, respectively.

For the molecule `COc1cc2cc(Oc3ccc(NC(=O)c4cc(C(F)(F)F)cc(C(F)(F)F)c4)cc3)c(C)nc2cc1OC`, the growth in the experiment with T-47D breast is 86.7%; with BT-549 breast, 52.4%; in the experiment on MDA-MB-435 melanoma it was 49.1%; with SW-620 colon it was 47.4%; in the experiment on MCF7 breast, 29.5%; with HCT-116 colon it was 19.2%. Besides, the growth was 73.9% with HCC-2998 colon and 37.6% in the experiment with KM12 colon.

Consider `CCCCC(CC)CN=C(N)NC(N)=NCCCCCCN=C(N)NC(N)=NCC(CC)CCCC` (centres undefined), for which the growth in the experiment with T-47D breast is -54.3% (active); in the experiment on BT-549 breast it was -85.2% (active); in the experiment on MDA-MB-435 melanoma, -94% (active); in the experiment on SW-620 colon, -78% (active); in the experiment with MCF7 breast, -75.7% (active); in the experiment with HCT-116 colon, -85.6% (active). Also, the figures for the growth in the experiment with HCC-2998 colon and in the experiment with KM12 colon were -88.8% (active) and -94.4% (active), respectively.

Regarding `CSc1ccc(-c2cc(-c3ccc(NC(=O)CCCN4CCCC4)cc3)nc(-c3ccc(NC(=O)CCCN4CCCC4)cc3)c2)cc1`, the growth in the experiment with T-47D breast was 102%; in the experiment with BT-549 breast it was 77.6%; with MDA-MB-435 melanoma it was 79.7%; with SW-620 colon, 67.6%; with MCF7 breast, -86.4% (active); in the experiment on HCT-116 colon, 80.4%. Also, the growth in the experiment with HCC-2998 colon is 86.3%; with KM12 colon it was 24.6%.

Turning to `CCN(CC)CC(=O)N(CC)c1ccc(C)c(Cl)c1`, the growth was 90.3% in the experiment on T-47D breast; 98.1% with BT-549 breast; 103% in the experiment on MDA-MB-435 melanoma; 97.3% in the experiment with SW-620 colon; 98.6% in the experiment on MCF7 breast; 98.7% in the experiment on HCT-116 colon. The growth in the experiment with HCC-2998 colon is 102%; in the experiment with KM12 colon, 97.9%.

For `Cc1ccc(N=Nc2ccccc2)cc1`, the growth in the experiment on T-47D breast was 88.2%; with BT-549 breast it was 90%; in the experiment on MDA-MB-435 melanoma, 101%; in the experiment on SW-620 colon, 102%; with MCF7 breast, 98.3%; with HCT-116 colon, 78.4%. The growth is 103% in the experiment with HCC-2998 colon and 93.8% in the experiment on KM12 colon.

With `Cc1ccc(/C=C/C(=O)C(=O)/C=C/c2ccc(C)cc2)cc1`, the growth with T-47D breast is 92.4%; with BT-549 breast, 95.3%; in the experiment on MDA-MB-435 melanoma, 76.9%; in the experiment with SW-620 colon, 100%; in the experiment with MCF7 breast, 23.8%; with HCT-116 colon, -36.8% (active). Moreover, the growth was 110% with HCC-2998 colon and 93.8% with KM12 colon.

On to `COc1cc(C2CC(c3cc(Cl)c(C)cc3O)=NN2c2ccc(S(N)(=O)=O)cc2)cc(OC)c1OC` (centres undefined), for which the growth with T-47D breast is -1.47% (active); with BT-549 breast it was 30.9%; in the experiment on MDA-MB-435 melanoma it was 20.9%; in the experiment on SW-620 colon, 18.8%; with MCF7 breast, -15.4% (active); with HCT-116 colon it was -14.3% (active). Also, the growth with HCC-2998 colon is -20.6% (active); with KM12 colon, 2.06% (active).

The values above are taken from PubChem BioAssay (NCI).
